Reference: PubChem BioAssay AID1159580 (chemical genetic matrix, 2015)
Several values for one entry are separate records, joined by “and”; a condition that tells them apart may be missing. Identical values can stand only once. Out of some 5,500 compounds screened, about 2,000 (36%) were called active. About 18% were inconclusive and are not listed. The list shows a part of the results. Unmarked numbers belong to inactive results. Rule as the data show it: active = normalized growth mostly below about 0.91 (no sharp cut-off); inconclusive = no clear call, values can overlap the other calls; inactive = mostly above about 0.92.

Assay: chemical genetic growth profiling, strain panel (AID 1159580);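 also: tested at 20 µM; growth read once vehicle control cultures reached saturation at 30 °C; 1 = growth at the plate median or of vehicle wells; lower values mean less growth of the strain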
Conditions: growth OD

Structure (SMILES): CN(C)CCN(Cc1cccs1)c1ccccn1
- normalized growth (S. cerevisiae deletion strains, locus YJR066W, strain TOR1, hits give low values): 0.82 (active)
- normalized growth (S. cerevisiae deletion strains, locus YJR075W, strain HOC1, hits give low values): 0.98 and 1.01
- normalized growth (S. cerevisiae deletion strains, locus YKL009W, strain mrt4, hits give low values): 1.02
- normalized growth (S. cerevisiae deletion strains, locus YKL068W, hits give low values): 1.01
- normalized growth (S. cerevisiae deletion strains, locus YKL085W, strain MDH1 (second series), hits give low values): 0.997
- normalized growth (S. cerevisiae deletion strains, locus YKL085W, strain MDH1, hits give low values): 0.997
- normalized growth (S. cerevisiae deletion strains, locus YKL160W, strain elf1, hits give low values): 1.01
- normalized growth (S. cerevisiae deletion strains, locus YKL190W, strain CNB1, hits give low values): 0.985
- normalized growth (S. cerevisiae deletion strains, locus YKR001C, strain vps1, hits give low values): 0.986
- normalized growth (S. cerevisiae deletion strains, locus YKR026C, strain gcn3, hits give low values): 1.01
- normalized growth (S. cerevisiae deletion strains, locus YKR091W, strain srl3, hits give low values): 1
- normalized growth (S. cerevisiae deletion strains, locus YLL001W, strain dnm1, hits give low values): 1.01
- normalized growth (S. cerevisiae deletion strains, locus YLL026W, hits give low values): 1
- normalized growth (S. cerevisiae deletion strains, locus YLL041C, strain sdh2, hits give low values): 1.01
- normalized growth (S. cerevisiae deletion strains, locus YLR027C, strain aat2, hits give low values): 1.01
- normalized growth (S. cerevisiae deletion strains, locus YLR039C, strain RIC1, hits give low values): 1.03
- normalized growth (S. cerevisiae deletion strains, locus YLR058C, strain SHM2, hits give low values): 1.02
- normalized growth (S. cerevisiae deletion strains, locus YLR102C, strain apc9, hits give low values): 1.01
- normalized growth (S. cerevisiae deletion strains, locus YLR113W, strain HOG1, hits give low values): 0.995
- normalized growth (S. cerevisiae deletion strains, locus YLR221C, strain rsa3, hits give low values): 1.01
- normalized growth (S. cerevisiae deletion strains, locus YLR258W, strain gsy2, hits give low values): 1.01
- normalized growth (S. cerevisiae deletion strains, locus YLR262C, strain YPT6 (second series), hits give low values): 1.01
- normalized growth (S. cerevisiae deletion strains, locus YLR262C, strain YPT6, hits give low values): 1.11
- normalized growth (S. cerevisiae deletion strains, locus YLR268W, strain sec22, hits give low values): 1.01
- normalized growth (S. cerevisiae deletion strains, locus YLR320W, strain mms22, hits give low values): 1.04
- normalized growth (S. cerevisiae deletion strains, locus YLR330W, strain CHS5, hits give low values): 1
- normalized growth (S. cerevisiae deletion strains, locus YLR342W, strain FKS1 (second series), hits give low values): 1.04
- normalized growth (S. cerevisiae deletion strains, locus YLR342W, strain FKS1, hits give low values): 1.01
- normalized growth (S. cerevisiae deletion strains, locus YLR357W, strain rsc2, hits give low values): 1.03
- normalized growth (S. cerevisiae deletion strains, locus YLR370C, strain arc18, hits give low values): 1.02
- normalized growth (S. cerevisiae deletion strains, locus YLR371W, strain rom2, hits give low values): 1.01
- normalized growth (S. cerevisiae deletion strains, locus YLR384C, strain iki3, hits give low values): 1.01
- normalized growth (S. cerevisiae deletion strains, locus YLR418C, strain cdc73, hits give low values): 1.02
- normalized growth (S. cerevisiae deletion strains, locus YML016C, strain PPZ1, hits give low values): 1.01
- normalized growth (S. cerevisiae deletion strains, locus YML032C, strain rad52, hits give low values): 0.988
- normalized growth (S. cerevisiae deletion strains, locus YML120C, strain ndi1, hits give low values): 1.01
- normalized growth (S. cerevisiae deletion strains, locus YML124C, strain tub3, hits give low values): 1.01
- normalized growth (S. cerevisiae deletion strains, locus YMR058W, strain fet3, hits give low values): 1.01
- normalized growth (S. cerevisiae deletion strains, locus YMR078C, strain ctf18, hits give low values): 1.02
- normalized growth (S. cerevisiae deletion strains, locus YMR125W, strain sto1, hits give low values): 1.01
- normalized growth (S. cerevisiae deletion strains, locus YMR129W, hits give low values): 1.01
- normalized growth (S. cerevisiae deletion strains, locus YMR205C, strain PFK2, hits give low values): 1.02
- normalized growth (S. cerevisiae deletion strains, locus YMR223W, strain ubp8, hits give low values): 1.05
- normalized growth (S. cerevisiae deletion strains, locus YMR231W, strain pep5, hits give low values): 1.01
- normalized growth (S. cerevisiae deletion strains, locus YMR307W, strain GAS1, hits give low values): 1.02
- normalized growth (S. cerevisiae deletion strains, locus YNL067W, strain RPL9B, hits give low values): 0.997
- normalized growth (S. cerevisiae deletion strains, locus YNL071W, strain lat1, hits give low values): 1
- normalized growth (S. cerevisiae deletion strains, locus YNL128W, strain TEP1, hits give low values): 1.02
- normalized growth (S. cerevisiae deletion strains, locus YNL153C, strain GIM3, hits give low values): 0.989 and 1.02
- normalized growth (S. cerevisiae deletion strains, locus YNL175C, strain NOP13, hits give low values): 1.02
- normalized growth (S. cerevisiae deletion strains, locus YNL183C, strain NPR1, hits give low values): 0.886
- normalized growth (S. cerevisiae deletion strains, locus YNL197C, strain WHI3, hits give low values): 0.992
- normalized growth (S. cerevisiae deletion strains, locus YNL209W, strain ssb2, hits give low values): 1
- normalized growth (S. cerevisiae deletion strains, locus YNL224C, strain SQS1, hits give low values): 1.01
- normalized growth (S. cerevisiae deletion strains, locus YNL233W, strain BNI4, hits give low values): 0.986
- normalized growth (S. cerevisiae deletion strains, locus YNL248C, strain rpa49, hits give low values): 1.02
- normalized growth (S. cerevisiae deletion strains, locus YNL250W, strain rad50, hits give low values): 1.02
- normalized growth (S. cerevisiae deletion strains, locus YNL271C, strain bni1, hits give low values): 1.01
- normalized growth (S. cerevisiae deletion strains, locus YNL298W, strain CLA4, hits give low values): 1.01
- normalized growth (S. cerevisiae deletion strains, locus YNL307C, strain MCK1, hits give low values): 1.02
- normalized growth (S. cerevisiae deletion strains, locus YNL322C, strain KRE1 (second series), hits give low values): 1.01
- normalized growth (S. cerevisiae deletion strains, locus YNL322C, strain KRE1, hits give low values): 0.991
- normalized growth (S. cerevisiae deletion strains, locus YNR049C, strain mso1, hits give low values): 1.02
- normalized growth (S. cerevisiae deletion strains, locus YNR052C, strain pop2, hits give low values): 1.01
- normalized growth (S. cerevisiae deletion strains, locus YOL006C, strain TOP1, hits give low values): 0.902
- normalized growth (S. cerevisiae deletion strains, locus YOL012C, strain htz1): 0.737
- normalized growth (S. cerevisiae deletion strains, locus YOL147C, strain pex11, hits give low values): 1.02
- normalized growth (S. cerevisiae deletion strains, locus YOR001W, strain rrp6, hits give low values): 1
- normalized growth (S. cerevisiae deletion strains, locus YOR061W, strain CKA2, hits give low values): 1.01
- normalized growth (S. cerevisiae deletion strains, locus YOR069W, strain VPS5, hits give low values): 1.01
- normalized growth (S. cerevisiae deletion strains, locus YOR070C, strain gyp1, hits give low values): 1.01
- normalized growth (S. cerevisiae deletion strains, locus YOR080W, strain dia2, hits give low values): 1
- normalized growth (S. cerevisiae deletion strains, locus YOR083W, strain WHI5 (second series), hits give low values): 1.01
- normalized growth (S. cerevisiae deletion strains, locus YOR083W, strain WHI5, hits give low values): 1.01
- normalized growth (S. cerevisiae deletion strains, locus YOR106W, strain vam3, hits give low values): 0.998
- normalized growth (S. cerevisiae deletion strains, locus YOR136W, strain idh2, hits give low values): 1.01
- normalized growth (S. cerevisiae deletion strains, locus YOR144C, strain elg1, hits give low values): 1.01
- normalized growth (S. cerevisiae deletion strains, locus YOR184W, strain ser1, hits give low values): 1.01
- normalized growth (S. cerevisiae deletion strains, locus YOR231W, strain MKK1, hits give low values): 0.88
- normalized growth (S. cerevisiae deletion strains, locus YOR265W, strain rbl2, hits give low values): 1.01
- normalized growth (S. cerevisiae deletion strains, locus YOR270C, strain vph1, hits give low values): 1
- normalized growth (S. cerevisiae deletion strains, locus YOR290C, strain snf2, hits give low values): 1.01
- normalized growth (S. cerevisiae deletion strains, locus YOR316C, strain cot1, hits give low values): 1.01
- normalized growth (S. cerevisiae deletion strains, locus YPL051W, strain arl3, hits give low values): 1.01
- normalized growth (S. cerevisiae deletion strains, locus YPL055C, strain LGE1, hits give low values): 0.929
- normalized growth (S. cerevisiae deletion strains, locus YPL078C, strain atp4, hits give low values): 1
- normalized growth (S. cerevisiae deletion strains, locus YPL106C, strain sse1, hits give low values): 1
- normalized growth (S. cerevisiae deletion strains, locus YPL240C, strain hsp82, hits give low values): 1.01
- normalized growth (S. cerevisiae deletion strains, locus YPL256C, strain CLN2, hits give low values): 0.98
- normalized growth (S. cerevisiae deletion strains, locus YPR119W, strain clb2, hits give low values): 1.01
- normalized growth (S. cerevisiae deletion strains, locus YPR141C, strain kar3, hits give low values): 1
- normalized growth (S. cerevisiae deletion strains, locus YPR163C, strain tif3, hits give low values): 1.01
- normalized growth (S. cerevisiae deletion strains, locus YPR167C, strain met16, hits give low values): 1.01
- normalized growth (S. cerevisiae deletion strains, strain wtn01, hits give low values): 1.01
- normalized growth (S. cerevisiae strains, strain wild type, hits give low values): 1
